Values joined by “and” are separate entries in the source; they are usually repeats but may differ in a detail not shown here. Identical values can stand only once. Some compounds were tested as several samples or in several runs, with calls that do not always agree. Active and inactive are the calls of the source. How the source made its calls: active means hit-call score of the fitted dose curve at least 0.9, where 1 is the maximum; inactive means score below 0.9.

Broadly, the AC50 is the concentration giving half of the maximal activity seen.

Read-out in test [1]: Interferon-gamma inducible Protein 10 (IP10), CXCL10 (gene 3627)
Kind of test: BSK_hDFCGF_IP10: BioMAP Diversity Plus: hDFCGF Assay for Interferon-gamma inducible Protein 10 (IP10) Biomarker Activity (AID 2283053). The note with it: primary human foreskin fibroblasts; actives raise or lower the signal. The gist of the method:
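ELISA quantification of IP-10 after a 24 h chemical exposure of human dermal foreskin fibroblast primary cultures. Both increases and decreases versus DMSO fitted.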

Read-out in test [2]: Urokinase-type plasminogen activator receptor (uPAR), PLAUR (gene 5329)
Kind of test: BSK_CASM3C_uPAR: BioMAP Diversity Plus: CASM3C Assay for Urokinase-type plasminogen activator receptor (uPAR) Biomarker Activity (AID 2283054).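 Further: cell-surface uPAR protein level quantified by ELISA.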 The settings on record: primary human coronary artery smooth muscle cells; actives raise or lower the signal.

Read-out in test [3]: Vascular cell adhesion molecule 1 (VCAM1), VCAM1 (gene 7412)
Kind of test: BSK_CASM3C_VCAM1: BioMAP Diversity Plus: CASM3C Assay for Vascular cell adhesion molecule 1 (VCAM1) Biomarker Activity (AID 2283055).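 Further: VCAM-1 protein level quantified by ELISA on the cells.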 The settings on record: primary human coronary artery smooth muscle cells; actives raise or lower the signal.

Read-out in test [4]: Collagen III, COL3A1 (gene 1281)
Nature of the test: BSK_hDFCGF_CollagenIII: BioMAP Diversity Plus: hDFCGF Assay for Collagen III Biomarker Activity (AID 2283056). The settings on record: primary human foreskin fibroblasts; actives raise or lower the signal. Put shortly:
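Human foreskin primary fibroblasts were exposed to test chemicals for 24 h, after which collagen III was quantified by ELISA. Activity was fitted bidirectionally against DMSO as negative control and baseline.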

Test [5] can be described thus: BSK_hDFCGF_Proliferation: Cell Proliferation Assessment in the BioMAP Diversity Plus: hDFCGF Assay (AID 2283059).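 Further: curves fitted for both rise and fall of signal versus DMSO baseline.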 The settings on record: primary human foreskin fibroblasts. Put shortly:
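Primary human foreskin fibroblasts, sub-confluent; […]; 10% TCA fix, 0.1% SRB stain, A560 total protein. Gain/loss fitted bidirectionally vs DMSO control.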

Read-out in test [6]: Macrophage colony-stimulating factor (MCSF), CSF1 (gene 1435)
Kind of test: BSK_hDFCGF_MCSF: BioMAP Diversity Plus: hDFCGF Assay for Macrophage colony-stimulating factor (MCSF) Biomarker Activity (AID 2283060). The note with it: primary human foreskin fibroblasts; actives raise or lower the signal. The gist of the method:
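Human foreskin primary fibroblasts were treated with test chemical for 24 h, and M-CSF was then measured by ELISA. Data were fitted bidirectionally against DMSO as the negative control and activity baseline.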

Test [7] in a line: BSK_hDFCGF_SRB: Viability Assessment in the BioMAP Diversity Plus: hDFCGF Assay (AID 2283061).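 Further: cells exposed to compound for 24 h before the read.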 The settings on record: primary human foreskin fibroblasts. The gist of the method:
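Human foreskin primary fibroblasts were treated with compound and assessed 24 h after dosing. Total protein was measured by sulforhodamine B staining (0.1% SRB after 10% TCA fixation, 560 nm read) as a cytotoxicity marker, with bidirectional fitting against DMSO baseline.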

Read-out in test [8]: TIMP metallopeptidase inhibitor 1 (TIMP1), TIMP1 (gene 7076)
Kind of test: BSK_hDFCGF_TIMP1: BioMAP Diversity Plus: hDFCGF Assay for TIMP metallopeptidase inhibitor 1 (TIMP1) Biomarker Activity (AID 2283062). The note with it: primary human foreskin fibroblasts; actives raise or lower the signal. Put shortly: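 Primary human foreskin fibroblasts in the hDFCGF system were dosed with compound for 24 h, then TIMP-1 was measured by ELISA. Activity was fitted bidirectionally relative to DMSO control; parallel SRB staining assessed cytotoxicity.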

Read-out in test [9]: Monokine induced gamma interferon (MIG), CXCL9 (gene 4283)
Kind of test: BSK_hDFCGF_MIG: BioMAP Diversity Plus: hDFCGF Assay for Monokine induced gamma interferon (MIG) Biomarker Activity (AID 2283063). The settings on record: primary human foreskin fibroblasts; actives raise or lower the signal. The gist of the method:
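ELISA read-out of MIG from primary human dermal fibroblasts 24 h post-dosing. Gain or loss of signal fitted bidirectionally, DMSO as baseline.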

Read-out in test [10]: Matrix Metallopeptidase 1 (MMP1), MMP1 (gene 4312)
Kind of test: BSK_hDFCGF_MMP1: BioMAP Diversity Plus: hDFCGF Assay for Matrix Metallopeptidase 1 (MMP1) Biomarker Activity (AID 2283064). The settings on record: primary human foreskin fibroblasts; actives raise or lower the signal. Put shortly: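 ELISA read-out of MMP1 from human foreskin fibroblasts (primary skin cells), 24 h post-dose. Gain or loss of signal was fitted bidirectionally versus DMSO negative control; cytotoxicity was checked by SRB in parallel cultures.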

Read-out in test [11]: Vascular cell adhesion molecule 1 (VCAM1), VCAM1 (gene 7412)
Nature of the test: BSK_hDFCGF_VCAM1: BioMAP Diversity Plus: hDFCGF Assay for Vascular cell adhesion molecule 1 (VCAM1) Biomarker Activity (AID 2283065).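 On AC50: VCAM-1 protein level quantified by ELISA after 24 h chemical exposure.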 The settings on record: primary human foreskin fibroblasts; actives raise or lower the signal. The gist of the method:
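Primary human foreskin fibroblasts (hDFCGF system) were dosed with chemical and VCAM-1 was measured by ELISA 24 h later. Bidirectional curve fitting used DMSO as negative control and activity baseline.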

Read-out in test [12]: Plasminogen activator inhibitor-1 (PAI1), SERPINE1 (gene 5054)
Nature of the test: BSK_hDFCGF_PAI1: BioMAP Diversity Plus: hDFCGF Assay for Plasminogen activator inhibitor-1 (PAI1) Biomarker Activity (AID 2283066). The note with it: primary human foreskin fibroblasts; actives raise or lower the signal. Put shortly: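 PAI-1 levels in human dermal foreskin fibroblasts were quantified by ELISA 24 h after dosing, with gain or loss analysed against DMSO. Overt cytotoxicity was checked by sulforhodamine B total-protein staining in parallel cultures.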

Read-out in test [13]: Intercellular Adhesion Molecule 1 (ICAM1), ICAM1 (gene 3383)
Nature of the test: BSK_KF3CT_ICAM1: BioMAP Diversity Plus: KF3CT Assay for Intercellular Adhesion Molecule 1 (ICAM1) Biomarker Activity (AID 2283067). The settings on record: primary human keratinocytes with fibroblasts; actives raise or lower the signal. The gist of the method: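 Human keratinocyte plus foreskin fibroblast primary co-culture was exposed to chemical for 24 h. ICAM-1 was then quantified by ELISA, and the data were fit bidirectionally against DMSO as the negative control and baseline.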

Read-out in test [14]: Interferon-gamma inducible Protein 10 (IP10), CXCL10 (gene 3627)
Nature of the test: BSK_KF3CT_IP10: BioMAP Diversity Plus: KF3CT Assay for Interferon-gamma inducible Protein 10 (IP10) Biomarker Activity (AID 2283068). The note with it: primary human keratinocytes with fibroblasts; actives raise or lower the signal. The gist of the method:
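In a primary skin co-culture of keratinocytes and fibroblasts, IP-10 is quantified by ELISA at 24 h after dosing. SRB staining of parallel wells monitors overt toxicity. Curves are fitted both directions against DMSO.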

The nature of test [15]: BSK_KF3CT_SRB: Viability Assessment in the BioMAP Diversity Plus: KF3CT Assay (AID 2283069).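 Further: fitted for both signal gain and loss against DMSO baseline.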 The note with it: primary human keratinocytes with fibroblasts. Put shortly: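 SRB read-out at 560 nm (0.1% stain, TCA-fixed cells) gauges overt cytotoxicity in a human skin keratinocyte–fibroblast co-culture 24 h post-dosing. Signal change was fitted bidirectionally relative to DMSO control.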

Read-out in test [16]: Interleukin-1 alpha (IL1a), IL1A (gene 3552)
Nature of the test: BSK_KF3CT_IL1a: BioMAP Diversity Plus: KF3CT Assay for Interleukin-1 alpha (IL1a) Biomarker Activity (AID 2283070). The settings on record: primary human keratinocytes with fibroblasts; actives raise or lower the signal. Put shortly: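 Primary skin co-culture (keratinocytes, foreskin fibroblasts), 24 h exposure; ELISA for IL-1a; bidirectional curve fit vs DMSO.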

Read-out in test [17]: TIMP metallopeptidase inhibitor 2 (TIMP2), TIMP2 (gene 7077)
Kind of test: BSK_KF3CT_TIMP2: BioMAP Diversity Plus: KF3CT Assay for TIMP metallopeptidase inhibitor 2 (TIMP2) Biomarker Activity (AID 2283071). The note with it: primary human keratinocytes with fibroblasts; actives raise or lower the signal. The gist of the method:
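TIMP-2 measured by ELISA at 24 h in human keratinocyte/fibroblast primary co-cultures exposed to chemicals. Both increases and decreases were fitted against DMSO. Parallel cultures were stained with SRB for total protein as an overt-cytotoxicity check.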

Read-out in test [18]: Transforming growth factor beta 1 (TGFb1), TGFB1 (gene 7040)
Kind of test: BSK_KF3CT_TGFb1: BioMAP Diversity Plus: KF3CT Assay for Transforming growth factor beta 1 (TGFb1) Biomarker Activity (AID 2283072). The note with it: primary human keratinocytes with fibroblasts; actives raise or lower the signal. The gist of the method:
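ELISA quantifies TGF-b1 at 24 h post-dose in a primary human skin co-culture of keratinocytes and fibroblasts, with gain or loss judged against DMSO. Parallel SRB total-protein staining flags overt cytotoxicity.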

Read-out in test [19]: Interleukin-8 (IL8), CXCL8 (gene 3576)
Kind of test: BSK_hDFCGF_IL8: BioMAP Diversity Plus: hDFCGF Assay for Interleukin-8 (IL8) Biomarker Activity (AID 2283058). The settings on record: primary human foreskin fibroblasts; actives raise or lower the signal. Put shortly: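 hDFCGF human dermal fibroblasts; 24 h chemical exposure; IL-8 by ELISA; bidirectional curve fit vs DMSO baseline; gain or loss of signal scored.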

Read-out in test [20]: Epidermal growth factor receptor (EGFR), EGFR (gene 1956)
Nature of the test: BSK_hDFCGF_EGFR: BioMAP Diversity Plus: hDFCGF Assay for Epidermal growth factor receptor (EGFR) Biomarker Activity (AID 2283057). The note with it: primary human foreskin fibroblasts; actives raise or lower the signal. Put shortly: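 EGFR levels by ELISA in human dermal fibroblast cultures, 24 h post-treatment, fitted bidirectionally versus DMSO. Parallel wells stained with sulforhodamine B to detect overt cytotoxicity.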

As for `CCCCC(CC)CO[N+](=O)[O-]` (centres undefined), the outcome in [1], in test [4], in test [5], in test [6], in [7] and in [8] was inactive. Moreover, the result in test [9], in test [10], in test [11], in test [12], in test [16] and in [18] was inactive. The AC50 in [2] was 3.05 µM (active); in test [3], 34.1 µM (active); in [13], 30.9 µM (active); in test [14], 30.2 µM (active); in test [15], 36.4 µM (active); in test [17] it was 31.7 µM (active).
Take `COc1cc(-c2ccc(N)c(OC)c2)ccc1N`: the result in [1], in [2], in [3], in test [4], in [19] and in test [6] was inactive. Also, the result in test [7], in test [8], in test [9], in test [10], in test [11] and in test [12] was inactive. In addition, the outcome in test [13], in test [14], in test [15], in test [16], in test [17] and in test [18] was inactive. Besides, the AC50 in [5] was 13.2 µM (active) and 4.28 µM (active); in test [6], 9.49 µM (active); in [10] it was 20 µM (active); in test [11], 19.2 µM (active).
Take `CCOP(=S)(OCC)SCSP(=S)(OCC)OCC`: the AC50 in [1] is 13.9 µM (active); in test [4], 10 µM (active); in test [5], 31.6 µM (active). The result in test [2], in test [3], in test [20], in [6], in test [7] and in test [8] was inactive. In addition, the outcome in test [9], in [10], in [11], in test [12], in test [13] and in test [14] was inactive. The result in [15], in test [16], in test [17] and in test [18] was inactive.
As for `C(=NC1CCCCC1)=NC1CCCCC1`, the AC50 in test [1] is 11.7 µM (active); in test [2], 26.8 µM (active); in [3], 20 µM (active); in test [4], 33.2 µM (active); in [5], 20 µM (active); in test [6] it was 20 µM (active). Also, the AC50 is 13.8 µM (active) in [7]; 14.9 µM (active) in test [8]; 26.8 µM (active) in test [9]; 32.7 µM (active) in test [10]; 10.7 µM (active) in test [11]; 20 µM (active) in test [12]. In addition, the AC50 in test [13] is 20 µM (active); in [14], 14.9 µM (active); in test [15], 15 µM (active); in [16], 17.2 µM (active); in test [17], 20 µM (active); in test [18], 9.13 µM (active). In addition, the result in test [20] was inactive.
For the compound `CCSC(C)CC1CC(=O)C(C(CC)=NOC/C=C/Cl)=C(O)C1` (centres undefined), the outcome in [2], in test [3], in [4], in test [20], in [19] and in test [5] was inactive. The result in [6], in [7], in test [8], in [9], in [10] and in [11] was inactive. Besides, the result in [12], in test [13], in test [14], in [15], in [16] and in [17] was inactive. For the same compound, the result in test [18] was inactive.
Take `COP(=S)(OC)Oc1cc(Cl)c(Cl)cc1Cl`: the result in test [1], in [2], in test [5], in test [7], in test [8] and in [9] was inactive. Further, the result in [10], in test [12], in test [13], in test [14], in test [15] and in test [16] was inactive. In addition, the AC50 was 16.5 µM (active) in test [3]; 20 µM (active) in test [4]; 25.4 µM (active) in test [11]; 32.2 µM (active) in test [17]; 36.3 µM (active) in test [18].
